Measurements from the supplement of paper PMC10849652.
Targets with a hit are over-represented here; the source holds about 8,800 in all. About 0.5% of all pairs of compound and target were hits.

Legend:
Assay in all cases: log2 fold change, soluble protein after heating vs DMSO (PISA); higher = thermal stabilisation; K562 lysate, 10 uM; active = over 0.2 and 3.5 SD of the protein, either way, in both replicates (recomputed)
[1] = compound: Cc1cn(-c2cc(NC(=O)c3ccc(C)c(Nc4nccc(-c5cccnc5)n4)c3)cc(C(F)(F)F)c2)cn1 [nilotinib]
Method in brief: (§1)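 K562 pellets were dounce-homogenised in PBS pH 7.4 containing 1 mM MgCl2, and the crude extract, at 1 mg/mL protein, was exposed to 10 μM compound for 30 min. Aliquots were heated for 3 min across 48°C-58°C, pooled, brought to 0.5% NP-40 at 4°C and spun at 21,000xg for 90 min, with the supernatant taken as soluble protein. TMTpro 16plex LC-MS/MS with equalised channel sums quantified that protein. Values are log-two fold changes in thermal stability relative to solvent controls, taken from duplicates.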

[2] = compound: Cc1nc(Nc2n[nH]c3c2CN(C(=O)N[C@H](CN(C)C)c2ccccc2)C3(C)C)c2sccc2n1
Method in brief: as §1

[3] = compound: Cc1nc(Nc2ncc(C(=O)Nc3c(C)cccc3Cl)s2)cc(N2CCN(CCO)CC2)n1 [dasatinib]
Method in brief: as §1

[4] = compound: Cc1ncc(-c2ccnc(Nc3ccc(S(C)(=O)=O)cc3)n2)n1C(C)C
Method in brief: as §1

[5] = compound: Cn1cc(-c2ccc3c(c2)CCN3C(=O)Cc2cccc(C(F)(F)F)c2)c2c(N)ncnc21
Method in brief: as §1

[6] = compound: Cn1cc(CNCC2CCN(c3ncc(C(=O)NO)cn3)CC2)c2ccccc21 [quisinostat]
Method in brief: as §1

[7] = compound: Cn1cncc1[C@@](N)(c1ccc(Cl)cc1)c1ccc2c(c1)c(-c1cccc(Cl)c1)cc(=O)n2C [tipifarnib]
Method in brief: as §1

[8] = compound: NC(=O)Nc1cc(-c2cccc(F)c2)sc1C(=O)N[C@H]1CCCNC1
Method in brief: as §1

[9] = compound: NC(=O)c1cnc(N[C@@H]2CCCC[C@@H]2N)nc1Nc1cccc(-n2nccn2)c1
Method in brief: as §1

[10] = compound: NC1(c2ccc(-c3nc4ccn5c(=O)[nH]nc5c4cc3-c3ccccc3)cc2)CCC1
Method in brief: as §1

[11] = compound: NCC(=O)Nc1ccc(-n2nc(C(F)(F)F)cc2-c2ccc3c(ccc4ccccc43)c2)cc1
Method in brief: as §1

[12] = compound: O=C(CCCCCCC(=O)Nc1ccccc1)NO [vorinostat]
Method in brief: as §1

[13] = compound: O=C(O)c1ccc2c(c1)nc(Nc1cccc(Cl)c1)c1ccncc12 [silmitasertib]
Method in brief: as §1

[14] = compound: O=C1NC(=O)C(c2cnc3ccccn23)=C1c1cn2c3c(cc(F)cc13)CN(C(=O)N1CCCCC1)CC2
Method in brief: as §1

[15] = compound: c1cn2cc(-c3ccc4cn[nH]c4c3)nc(Nc3ccc(N4CCOCC4)cc3)c2n1 [entospletinib]
Method in brief: as §1

Measured: log2 fold change

RCOR3 isoform 3 (UniProt Q9P2K3)
inactive: [1] -0.016 | [2] -0.028 | [3] -0.052 | [4] 0.038 | [5] 0.01 | [6] 0.022 | [7] 0.011 | [8] 0.03 | [9] 0.029 | [10] 0.014 | [11] -0.044 | [12] -0.206 | [13] -0.002 | [14] -0.01 | [15] 0.034

RARS (UniProt P54136)
inactive: [1] 0.004 | [2] 0 | [3] -0.074 | [4] -0.017 | [5] 0.038 | [6] -0.017 | [7] 0.006 | [8] 0.049 | [9] 0.015 | [10] -0.023 | [11] -0.004 | [13] 0.056 | [14] -0.009 | [15] 0.024
active: [12] -0.309

RHOU (UniProt Q7L0Q8)
inactive: [1] -0.032 | [2] -0.028 | [3] -0.004 | [4] 0.114 | [5] 0.145 | [6] -0.053 | [7] 0.12 | [8] 0.035 | [9] -0.045 | [10] 0.033 | [11] 0.019 | [12] -0.116 | [13] 0.058 | [14] -0.039 | [15] 0.024

RBBP7 isoform 2 (UniProt Q16576)
inactive: [1] 0.013 | [2] -0.019 | [3] -0.005 | [4] -0.035 | [5] 0.016 | [6] -0.051 | [7] 0.047 | [8] 0.01 | [9] -0.025 | [10] 0.035 | [11] -0.043 | [12] 0.03 | [13] -0.012 | [14] -0.068 | [15] 0.024

RAB27A (UniProt P51159)
Sequence of UniProt P51159 (P51159 whole entry, looked up): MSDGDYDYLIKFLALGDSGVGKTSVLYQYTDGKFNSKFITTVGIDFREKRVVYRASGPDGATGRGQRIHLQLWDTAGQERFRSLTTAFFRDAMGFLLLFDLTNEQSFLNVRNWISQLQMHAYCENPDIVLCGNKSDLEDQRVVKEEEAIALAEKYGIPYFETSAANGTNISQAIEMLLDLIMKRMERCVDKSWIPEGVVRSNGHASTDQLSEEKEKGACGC
inactive: [1] -0.018 | [2] 0.02 | [3] 0.022 | [4] -0.059 | [5] 0.003 | [6] 0.037 | [7] 0.038 | [8] -0.024 | [9] 0.014 | [10] 0.021 | [11] -0.033 | [12] -0.08 | [13] 0.066 | [14] -0.009 | [15] 0.023

RPS6KA3 (UniProt P51812)
Sequence of UniProt P51812 (P51812 whole entry, looked up): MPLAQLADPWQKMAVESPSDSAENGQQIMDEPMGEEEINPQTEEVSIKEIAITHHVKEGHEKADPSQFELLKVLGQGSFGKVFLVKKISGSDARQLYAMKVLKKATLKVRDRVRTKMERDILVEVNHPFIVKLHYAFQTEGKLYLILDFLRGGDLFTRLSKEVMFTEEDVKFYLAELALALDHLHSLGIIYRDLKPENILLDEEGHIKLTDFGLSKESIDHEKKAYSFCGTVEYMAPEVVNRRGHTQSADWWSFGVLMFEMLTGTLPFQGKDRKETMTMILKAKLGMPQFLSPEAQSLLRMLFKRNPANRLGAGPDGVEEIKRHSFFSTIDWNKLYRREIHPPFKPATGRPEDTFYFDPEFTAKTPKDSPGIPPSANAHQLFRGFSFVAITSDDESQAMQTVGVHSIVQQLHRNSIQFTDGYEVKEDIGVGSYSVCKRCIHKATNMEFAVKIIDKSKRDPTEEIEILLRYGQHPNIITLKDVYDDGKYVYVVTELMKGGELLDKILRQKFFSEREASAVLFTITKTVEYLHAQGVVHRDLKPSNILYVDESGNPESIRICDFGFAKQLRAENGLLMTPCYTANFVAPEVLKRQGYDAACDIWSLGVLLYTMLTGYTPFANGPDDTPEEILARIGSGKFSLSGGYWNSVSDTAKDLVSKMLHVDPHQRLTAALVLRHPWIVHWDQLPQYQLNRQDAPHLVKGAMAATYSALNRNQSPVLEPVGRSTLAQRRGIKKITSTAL
inactive: [1] -0.02 | [2] 0.17 | [3] -0.065 | [4] 0.039 | [5] 0.031 | [6] -0.046 | [7] -0.023 | [8] 0.133 | [9] 0.09 | [10] 0.005 | [11] -0.017 | [12] -0.384 | [13] 0.362 | [14] 0.181 | [15] -0.052

RAD50 isoform 2 (UniProt Q92878)
inactive: [1] -0.004 | [2] 0.016 | [3] -0.042 | [4] -0.003 | [5] 0.026 | [6] -0.031 | [7] -0.02 | [8] 0.016 | [9] 0.005 | [10] 0.001 | [11] -0.005 | [13] 0.024 | [14] -0.009 | [15] -0.003
active: [12] -0.458

SCD (UniProt O00767)
Sequence of UniProt O00767 (O00767 whole entry, looked up): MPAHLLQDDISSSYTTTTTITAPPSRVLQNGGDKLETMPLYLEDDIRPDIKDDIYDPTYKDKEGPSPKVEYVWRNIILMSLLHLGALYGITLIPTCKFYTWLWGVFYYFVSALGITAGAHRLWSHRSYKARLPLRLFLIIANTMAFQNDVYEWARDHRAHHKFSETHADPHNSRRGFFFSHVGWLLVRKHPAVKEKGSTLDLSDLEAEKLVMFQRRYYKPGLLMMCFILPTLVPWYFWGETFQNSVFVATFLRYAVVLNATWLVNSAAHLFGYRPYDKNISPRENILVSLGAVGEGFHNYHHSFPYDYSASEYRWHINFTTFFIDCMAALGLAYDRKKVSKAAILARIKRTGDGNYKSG
inactive: [1] -0.007 | [2] -0.017 | [3] 0.01 | [4] -0.01 | [5] 0.007 | [6] -0.144 | [7] -0.077 | [8] -0.023 | [9] -0.183 | [10] 0.03 | [11] -0.045 | [12] 0.021 | [13] -0.057 | [14] -0.028 | [15] 0.017

RCOR1 (UniProt Q9UKL0)
inactive: [1] -0.024 | [2] -0.006 | [3] -0.054 | [4] 0.009 | [5] 0.003 | [6] 0.015 | [7] -0.022 | [8] 0.043 | [9] -0.015 | [10] 0.099 | [11] 0.034 | [12] -0.184 | [13] -0.014 | [14] -0.011 | [15] 0.009

RASA3 (UniProt Q14644)
active: [12] -0.361
inactive: [1] 0.065 | [2] -0.014 | [3] -0.144 | [4] 0.039 | [5] 0.109 | [6] 0.062 | [7] 0.009 | [8] 0.011 | [9] 0.012 | [10] 0.089 | [11] -0.022 | [13] -0.08 | [14] -0.015 | [15] 0.017

RBMX (UniProt P38159)
Sequence of UniProt P38159 (P38159 whole entry, looked up): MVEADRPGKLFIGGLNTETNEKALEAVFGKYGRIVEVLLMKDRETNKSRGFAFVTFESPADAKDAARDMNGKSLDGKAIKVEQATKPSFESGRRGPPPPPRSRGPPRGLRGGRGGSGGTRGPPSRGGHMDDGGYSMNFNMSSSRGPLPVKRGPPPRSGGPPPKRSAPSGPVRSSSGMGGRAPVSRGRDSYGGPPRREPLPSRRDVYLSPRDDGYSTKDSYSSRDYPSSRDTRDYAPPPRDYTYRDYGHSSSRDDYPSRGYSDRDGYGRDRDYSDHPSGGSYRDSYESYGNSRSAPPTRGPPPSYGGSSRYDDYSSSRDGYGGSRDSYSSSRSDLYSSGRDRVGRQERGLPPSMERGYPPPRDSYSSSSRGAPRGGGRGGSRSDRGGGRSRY
inactive: [1] 0.034 | [2] -0.079 | [3] -0.029 | [4] -0.052 | [5] -0.007 | [6] 0.042 | [7] 0.005 | [8] 0.014 | [9] 0.033 | [10] -0.021 | [11] -0.043 | [12] 0.065 | [13] 0.048 | [14] -0.022 | [15] 0.008

RBBP7 (UniProt Q16576)
inactive: [1] -0.02 | [2] -0.002 | [3] 0.029 | [4] 0.007 | [5] -0.006 | [6] -0.041 | [7] 0.014 | [8] 0.04 | [9] -0.003 | [10] 0.039 | [11] -0.005 | [12] -0.091 | [13] 0.033 | [14] -0.167 | [15] 0

RAB3IL1 (UniProt Q8TBN0)
inactive: [1] -0.025 | [2] -0.026 | [3] -0.048 | [4] 0.041 | [5] 0.017 | [6] -0.002 | [7] 0.037 | [8] 0.004 | [9] 0.017 | [10] 0.033 | [11] -0.006 | [13] 0.025 | [14] 0.07 | [15] 0.015
active: [12] -0.268

RALGAPB (UniProt Q86X10)
Sequence of UniProt Q86X10 (Q86X10 whole entry, looked up): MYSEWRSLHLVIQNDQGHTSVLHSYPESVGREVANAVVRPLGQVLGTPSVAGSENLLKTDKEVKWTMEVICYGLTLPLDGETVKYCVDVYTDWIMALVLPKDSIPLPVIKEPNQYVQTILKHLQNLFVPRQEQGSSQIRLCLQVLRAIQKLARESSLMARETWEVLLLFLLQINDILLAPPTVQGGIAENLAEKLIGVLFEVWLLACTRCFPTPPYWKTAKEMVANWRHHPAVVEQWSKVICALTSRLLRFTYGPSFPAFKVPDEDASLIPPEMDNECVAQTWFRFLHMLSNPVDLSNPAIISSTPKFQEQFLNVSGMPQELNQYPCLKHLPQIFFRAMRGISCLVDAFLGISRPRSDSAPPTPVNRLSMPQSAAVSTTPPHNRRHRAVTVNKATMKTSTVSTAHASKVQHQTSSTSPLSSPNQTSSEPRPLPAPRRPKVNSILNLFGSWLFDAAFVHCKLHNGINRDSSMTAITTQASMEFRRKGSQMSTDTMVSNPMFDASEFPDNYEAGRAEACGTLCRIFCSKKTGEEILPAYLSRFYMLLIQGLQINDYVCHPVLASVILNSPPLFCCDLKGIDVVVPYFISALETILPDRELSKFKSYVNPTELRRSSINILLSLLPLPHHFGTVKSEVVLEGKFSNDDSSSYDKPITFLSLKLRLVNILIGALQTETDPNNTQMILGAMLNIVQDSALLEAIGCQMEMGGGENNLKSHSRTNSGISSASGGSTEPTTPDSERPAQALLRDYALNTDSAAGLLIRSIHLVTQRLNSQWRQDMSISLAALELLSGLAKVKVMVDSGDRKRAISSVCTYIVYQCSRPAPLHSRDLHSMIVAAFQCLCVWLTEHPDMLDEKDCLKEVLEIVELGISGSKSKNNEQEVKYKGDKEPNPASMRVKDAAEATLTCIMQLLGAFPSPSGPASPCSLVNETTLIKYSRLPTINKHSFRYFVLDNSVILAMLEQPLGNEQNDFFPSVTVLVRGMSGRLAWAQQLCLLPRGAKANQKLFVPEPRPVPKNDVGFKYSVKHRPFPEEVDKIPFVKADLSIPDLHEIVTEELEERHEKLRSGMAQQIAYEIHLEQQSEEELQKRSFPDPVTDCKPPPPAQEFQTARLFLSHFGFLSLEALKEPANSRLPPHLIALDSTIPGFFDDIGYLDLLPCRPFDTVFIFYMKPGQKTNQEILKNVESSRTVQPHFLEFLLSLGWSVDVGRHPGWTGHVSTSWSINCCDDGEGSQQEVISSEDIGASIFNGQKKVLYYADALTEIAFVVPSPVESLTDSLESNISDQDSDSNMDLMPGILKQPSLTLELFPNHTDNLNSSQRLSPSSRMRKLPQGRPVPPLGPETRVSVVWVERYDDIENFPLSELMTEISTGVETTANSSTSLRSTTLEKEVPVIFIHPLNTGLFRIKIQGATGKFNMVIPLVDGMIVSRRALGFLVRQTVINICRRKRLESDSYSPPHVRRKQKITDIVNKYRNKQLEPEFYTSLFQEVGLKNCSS
inactive: [1] -0.022 | [2] 0.029 | [3] -0.026 | [4] 0.026 | [5] 0.015 | [6] -0.048 | [7] -0.021 | [8] 0.053 | [9] -0.019 | [10] -0.044 | [11] 0.004 | [13] 0.017 | [14] -0.017 | [15] -0.029
active: [12] -0.299

RBM42 (UniProt Q9BTD8)
inactive: [1] 0.102 | [2] -0.039 | [3] -0.021 | [4] 0.009 | [5] -0.039 | [6] -0.033 | [7] 0.073 | [8] -0.022 | [9] -0.049 | [10] 0.004 | [11] 0.19 | [12] -0.04 | [13] -0.031 | [14] 0.018 | [15] -0.058

RPS18 (UniProt P62269)
inactive: [1] 0.004 | [2] -0.02 | [3] -0.009 | [4] -0.039 | [5] -0.018 | [6] 0 | [7] 0.031 | [8] -0.018 | [9] 0.014 | [10] -0.006 | [11] 0.033 | [12] 0.081 | [13] 0.019 | [14] 0.007 | [15] -0.02

REXO4 (UniProt Q9GZR2)
inactive: [1] -0.001 | [2] -0.009 | [3] -0.008 | [4] 0.021 | [5] 0.008 | [6] 0.013 | [7] 0.015 | [8] 0.03 | [9] -0.045 | [10] 0.034 | [11] 0.03 | [12] -0.127 | [13] 0.05 | [14] -0.035 | [15] 0.067

RAD54L2 (UniProt Q9Y4B4)
Sequence of UniProt Q9Y4B4 (Q9Y4B4 whole entry, looked up): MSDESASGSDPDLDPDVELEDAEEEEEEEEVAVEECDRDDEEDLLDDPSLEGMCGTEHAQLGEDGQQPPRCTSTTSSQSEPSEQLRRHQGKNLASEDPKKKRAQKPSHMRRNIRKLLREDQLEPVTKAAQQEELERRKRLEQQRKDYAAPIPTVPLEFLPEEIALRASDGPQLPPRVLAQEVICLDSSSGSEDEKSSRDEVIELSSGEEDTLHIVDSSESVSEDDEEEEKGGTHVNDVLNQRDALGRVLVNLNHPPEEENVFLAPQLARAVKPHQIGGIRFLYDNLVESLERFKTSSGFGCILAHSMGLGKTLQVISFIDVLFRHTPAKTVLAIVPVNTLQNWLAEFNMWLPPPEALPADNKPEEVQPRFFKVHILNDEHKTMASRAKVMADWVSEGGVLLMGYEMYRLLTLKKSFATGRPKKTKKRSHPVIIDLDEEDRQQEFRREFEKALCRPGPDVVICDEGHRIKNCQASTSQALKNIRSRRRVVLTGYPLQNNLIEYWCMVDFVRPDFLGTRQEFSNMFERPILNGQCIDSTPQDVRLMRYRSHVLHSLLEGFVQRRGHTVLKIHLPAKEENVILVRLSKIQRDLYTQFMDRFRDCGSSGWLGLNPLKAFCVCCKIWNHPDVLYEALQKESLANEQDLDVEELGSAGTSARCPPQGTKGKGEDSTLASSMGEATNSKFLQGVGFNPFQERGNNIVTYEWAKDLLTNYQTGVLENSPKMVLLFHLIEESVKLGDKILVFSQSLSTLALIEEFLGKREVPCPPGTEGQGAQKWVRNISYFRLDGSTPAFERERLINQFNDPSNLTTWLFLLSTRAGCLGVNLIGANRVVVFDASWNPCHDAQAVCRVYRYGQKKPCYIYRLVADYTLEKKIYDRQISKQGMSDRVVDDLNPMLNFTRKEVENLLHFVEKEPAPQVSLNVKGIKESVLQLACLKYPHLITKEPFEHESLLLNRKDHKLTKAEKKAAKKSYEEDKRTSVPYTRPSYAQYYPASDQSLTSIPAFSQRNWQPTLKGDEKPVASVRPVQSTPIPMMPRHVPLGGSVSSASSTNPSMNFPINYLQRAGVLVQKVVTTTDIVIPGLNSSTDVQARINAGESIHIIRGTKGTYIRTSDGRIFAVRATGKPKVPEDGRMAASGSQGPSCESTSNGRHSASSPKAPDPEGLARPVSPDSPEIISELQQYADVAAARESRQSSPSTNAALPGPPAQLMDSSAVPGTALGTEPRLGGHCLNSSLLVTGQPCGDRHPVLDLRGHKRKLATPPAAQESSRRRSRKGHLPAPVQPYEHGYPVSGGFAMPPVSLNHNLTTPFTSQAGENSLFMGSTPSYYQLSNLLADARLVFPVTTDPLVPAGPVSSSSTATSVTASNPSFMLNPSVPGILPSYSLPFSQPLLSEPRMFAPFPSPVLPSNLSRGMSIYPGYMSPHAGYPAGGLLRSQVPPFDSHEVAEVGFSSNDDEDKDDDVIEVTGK
active: [12] -0.487
inactive: [1] -0.037 | [2] -0.03 | [3] -0.053 | [4] -0.047 | [5] -0.15 | [6] -0.009 | [7] -0.105 | [8] -0.013 | [9] 0.035 | [10] -0.091 | [11] 0.119 | [13] 0.04 | [14] 0.01 | [15] 0.014

RTN4IP1 (UniProt Q8WWV3)
active: [2] -0.34 | [12] -0.338
inactive: [1] -0.056 | [3] -0.046 | [4] -0.259 | [5] 0.028 | [6] -0.033 | [7] 0.245 | [8] -0.055 | [9] -0.012 | [10] 0.148 | [11] -0.1 | [13] 0.165 | [14] 0.054 | [15] -0.01

RNPS1 (UniProt Q15287)
Sequence of UniProt Q15287 (Q15287 whole entry, looked up): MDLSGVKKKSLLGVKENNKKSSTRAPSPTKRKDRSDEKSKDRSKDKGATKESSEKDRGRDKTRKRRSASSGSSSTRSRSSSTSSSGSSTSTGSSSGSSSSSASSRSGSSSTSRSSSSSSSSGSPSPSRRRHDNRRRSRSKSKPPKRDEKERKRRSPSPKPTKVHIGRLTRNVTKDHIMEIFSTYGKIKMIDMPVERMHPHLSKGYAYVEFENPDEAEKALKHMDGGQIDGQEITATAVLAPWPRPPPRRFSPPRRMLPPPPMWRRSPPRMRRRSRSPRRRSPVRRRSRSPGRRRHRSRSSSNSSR
inactive: [1] 0.025 | [2] -0.047 | [3] 0.044 | [4] -0.035 | [5] 0.034 | [7] -0.056 | [8] 0.029 | [9] 0.018 | [10] -0.033 | [11] -0.014 | [12] 0.02 | [13] -0.093 | [14] -0.012 | [15] 0.009
active: [6] 0.239

RBM22 (UniProt Q9NW64)
inactive: [1] -0.045 | [2] 0.024 | [3] -0.072 | [4] -0.006 | [5] 0.057 | [6] -0.022 | [7] -0.036 | [8] -0.027 | [9] 0.01 | [10] 0.033 | [11] 0.024 | [13] 0 | [14] -0.053 | [15] -0.023
active: [12] -0.23
